test system: LOC_OS02G45750-cb003; test: thermal shift delta Tm vs DMSO control; higher = stronger stabilization (binding); settings: 12.5 µM; protein concentration 2 µM
Summary of the method: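 Compounds dissolved in DMSO were added to purified rice kinase domain constructs, which had been expressed in E. coli, for differential scanning fluorimetry. Each well held 19.5 μl of 2 μM kinase in 100 mM potassium phosphate pH 7.5, 150 mM NaCl, 10% glycerol and 5 × SYPRO Orange. Fluorescence was followed from 25°C to 95°C at a rate of 0.05°C/s. Shifts in Boltzmann-fitted melting temperature are triplicate means relative to DMSO-only protein.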

Compared with `COc1cc(OC)cc(-c2cc3cnc(N)nc3nc2NC(=O)NC(C)(C)C)c1`, `COc1cc2nccc(Oc3ccc(NC(=O)C4(C(=O)Nc5ccc(F)cc5)CC4)cc3)c2cc1OC` [Cabozantinib malate (XL184)] is lower in “thermal shift delta Tm” value: 0.88 °C for the first, 0.86 °C for the second.

First: COc1ncc(-c2ccc3nccc(-c4ccnnc4)c3c2)cc1NS(=O)(=O)c1ccc(F)cc1F
Second: CNC(=O)c1ccc(-c2cnc3ncc(Cc4ccc5ncccc5c4)n3n2)cc1F
The “thermal shift delta Tm” value of the first is higher: 1.38 °C for the first, 0.61 °C for the second.

Going from `Cc1cc(C(C)Nc2ccccc2)c2nc(N3CCOCC3)cc(=O)n2c1` (stereo not drawn) to `Nc1cccc(S(=O)(=O)N2CCCN(S(=O)(=O)c3ccc4c(c3)OCCO4)CC2)c1`, the “thermal shift delta Tm” value rises from -0.62 °C to 0.54 °C.

First: FC(F)(F)c1ccc(CNc2ccc(Cc3c[nH]c4ncc(Cl)cc34)cn2)cn1 [Pexidartinib (PLX3397)]
Second: NCC(=O)Nc1ccc(-n2nc(C(F)(F)F)cc2-c2ccc3c(ccc4ccccc43)c2)cc1
The “thermal shift delta Tm” value of the first is higher: 6.87 °C for the first, -0.16 °C for the second.

Compared with `NC(=O)c1ccc(N(C(N)=O)c2c(F)cccc2F)nc1-c1ccc(F)cc1F`, `CN(C)C/C=C/C(=O)Nc1cc2c(Nc3ccc(F)c(Cl)c3)ncnc2cc1O[C@H]1CCOC1` [Afatinib (BIBW2992)] is higher in “thermal shift delta Tm” value: -0.83 °C for the first, 0.69 °C for the second.

Compared with `CCn1c(-c2nonc2N)nc2c(C#CC(C)(C)O)ncc(OC[C@H]3CCCNC3)c21`, `Cc1cc2c(F)c(Oc3ncnn4cc(OC[C@@H](C)OC(=O)[C@H](C)N)c(C)c34)ccc2[nH]1` is higher in “thermal shift delta Tm” value: 0.16 °C for the first, 1.3 °C for the second.

With `C[C@@H]1COC(Nc2ccc3ncnc(Nc4ccc(OCc5nccs5)c(Cl)c4)c3c2)=N1` [Varlitinib] the “thermal shift delta Tm” value was 1.53 °C.
